In PubChem BioAssay AID720597 (Broad Institute, 2013):
Entries with a potency or affinity are not part of this list. The source made the active and inactive calls.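 The calls were made as follows: active = fitted half-maximal dose no more than twice the top valid tested dose, for compounds that lower signal; inconclusive = fit invalid, or curve flat with activity between -70 and -30; inactive = potency past limit, curve flat within ±30, or signal increasing.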

Target: NAD-dependent protein deacylase sirtuin-5, mitochondrial (Homo sapiens) (UniProt Q9NXA8)
Sequence (Q9NXA8 whole entry, looked up): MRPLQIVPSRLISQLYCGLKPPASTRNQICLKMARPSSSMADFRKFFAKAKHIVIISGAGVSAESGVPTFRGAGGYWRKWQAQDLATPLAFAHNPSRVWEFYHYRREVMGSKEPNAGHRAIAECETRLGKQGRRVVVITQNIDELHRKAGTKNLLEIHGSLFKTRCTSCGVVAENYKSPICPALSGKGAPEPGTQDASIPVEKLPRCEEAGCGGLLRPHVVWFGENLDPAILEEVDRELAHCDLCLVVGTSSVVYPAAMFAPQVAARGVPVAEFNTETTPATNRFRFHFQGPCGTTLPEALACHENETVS
Experiment: blockers of sirtuin-5 peptide desuccinylation – biochemical, fluorescence imaging, cherry-pick, set 6, dose response (AID 720597);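 also: lower AMC signal can also come from blocking the trypsin step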
Settings: Purified SirT5, succinyl-peptide-AMC/trypsin fluorescence; series mostly up to 15 µM

outcome, inactive:
CCNC(=O)C[C@H]1CC[C@H]2[C@@H](COC[C@@H](O)CN2C(=O)Nc2ccc(C(F)(F)F)cc2)O1
CC(C)NC(=O)N(C)C[C@H]1Oc2ccc(NC(=O)Cc3ccccc3)cc2C(=O)N([C@H](C)CO)C[C@@H]1C
COc1ccc(S(=O)(=O)N(C)C[C@@H]2OCCCC[C@H](C)Oc3ccc(NS(=O)(=O)c4ccc(Cl)cc4)cc3C(=O)N([C@@H](C)CO)C[C@H]2C)cc1
O=C(C[C@@H]1C[C@@H]2c3cc(NC(=O)NC4CCCCC4)ccc3O[C@@H]2[C@H](CO)O1)NCCc1ccccc1
C[C@H](CO)N1C[C@H](C)[C@@H](CN(C)Cc2ccccc2C(F)(F)F)OCc2ccccc2-c2ccccc2C1=O
Cc1noc(C)c1S(=O)(=O)Nc1ccc2c(c1)C(=O)N([C@H](C)CO)C[C@H](C)[C@@H](CN(C)Cc1ccc(C(F)(F)F)cc1)OCCCC[C@H](C)O2
COc1ccc(NC(=O)Nc2ccc3c(c2)C(=O)N([C@H](C)CO)C[C@H](C)[C@@H](CN(C)Cc2ccc(C(F)(F)F)cc2)O3)cc1
CC(C)CC#Cc1ccc2c(c1)O[C@H](CN(C)C(=O)C1CCCCC1)[C@H](C)CN([C@@H](C)CO)S2(=O)=O
C[C@@H]1CN([C@H](C)CO)C(=O)c2cc(N(C)C)ccc2O[C@H]1CN(C)S(=O)(=O)c1ccccc1
C[C@H]1CN([C@@H](C)CO)C(=O)Cc2cc(NS(=O)(=O)c3ccc(Cl)cc3)ccc2O[C@@H]1CN(C)Cc1ccc(Oc2ccccc2)cc1
C/C=C/c1ccc2c(c1)O[C@H](CN(C)Cc1cccc(F)c1)[C@H](C)CN([C@H](C)CO)S2(=O)=O
Cc1noc(C)c1S(=O)(=O)Nc1ccc2c(c1)C(=O)N([C@@H](C)CO)C[C@@H](C)[C@H](CN(C)Cc1ccc(Cl)c(Cl)c1)OCCCC[C@@H](C)O2
C/C=C/c1cnc2c(c1)C(=O)N([C@@H](C)CO)C[C@@H](C)[C@@H](CN(C)C(=O)NC1CCCCC1)O2
C[C@@H]1CN([C@H](C)CO)C(=O)c2cc(NS(=O)(=O)c3ccc(Cl)cc3)ccc2O[C@@H](C)CCCCO[C@H]1CN(C)C(=O)Nc1ccc(C(F)(F)F)cc1
C[C@@H]1CN([C@H](C)CO)C(=O)CCCn2cc(nn2)CO[C@H]1CN(C)S(=O)(=O)c1ccc(F)cc1
C[C@H]1CN([C@@H](C)CO)C(=O)Cc2cc(NC(=O)Nc3ccc(C(F)(F)F)cc3)ccc2O[C@H]1CN(C)Cc1ccc(C(=O)Nc2ccccc2N)cc1
C[C@@H]1CN([C@H](C)CO)S(=O)(=O)c2ccc(/C=C/c3ccccc3)cc2O[C@@H]1CN(C)C(=O)c1ccc2c(c1)OCO2
C[C@H](CO)N1C[C@H](C)[C@H](CN(C)C(=O)Nc2cc(F)ccc2F)Oc2cc(/C=C/c3ccccc3)ccc2S1(=O)=O
COc1ccccc1-c1ccc2c(c1)O[C@H](CN(C)S(=O)(=O)c1ccc(F)cc1)[C@H](C)CN([C@H](C)CO)S2(=O)=O
C[C@H]1CCCCO[C@@H](CN(C)Cc2ccc(C(F)(F)F)cc2)[C@@H](C)CN([C@@H](C)CO)C(=O)c2cc(NS(=O)(=O)c3ccc(F)cc3)ccc2O1
CN(C)C(=O)c1cccc(-c2ccc([C@H]3[C@H](CO)N4CCCCN(S(C)(=O)=O)C[C@@H]34)cc2)c1
C[C@@H]1CN([C@H](C)CO)C(=O)c2cc(C#CC(C)(C)O)cnc2O[C@H]1CN(C)C(=O)CC1CC1
C[C@H]1CN([C@@H](C)CO)C(=O)Cc2cc(NC(=O)CCCCCC(=O)Nc3ccccc3N)ccc2O[C@@H]1CN(C)Cc1ccc(Oc2ccccc2)cc1
C[C@H]1CN([C@@H](C)CO)C(=O)c2cc(NC(=O)CCN3CCOCC3)ccc2O[C@H]1CN(C)C(=O)Nc1ccc2c(c1)OCO2
C[C@H]1CN([C@@H](C)CO)C(=O)c2ccccc2-c2ccccc2CO[C@@H]1CN(C)Cc1cccc(C(F)(F)F)c1
COc1ccc(S(=O)(=O)N(C)C[C@H]2OCCCC[C@H](C)Oc3ccc(NS(=O)(=O)c4ccc(F)cc4)cc3C(=O)N([C@H](C)CO)C[C@H]2C)cc1
CNC[C@H]1Oc2ccc(NC(=O)Nc3ccc(F)cc3)cc2CC(=O)N([C@H](C)CO)C[C@H]1C
